# From PubChem
# Nrf2 block: inhibitors of Nrf2 signaling; A549 ARE-Fluc reporter, luciferase luminescence, 18-24 h; Potency, µM (doses to about 46 µM), for inactives: at the top dose activity change, negative = inhibition, actives largely listed as inhibitors; actives 2.1% (n = 360,000); also: % is scaled to controls: 0 for no effect and ±100 for the full control effect; nearly all actives have a fitted effect of over 60% in size
#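 Nrf2 activity is the BugLite luminescence, read 15 min after reagent at room temperature, following CellTiter-Fluor cytotoxicity readout (30 min, 37C). Compound titrations were applied for 18-24 h to 5000 A549 ARE_Fluc cells/well in 5% FBS OPTI-MEM.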
# Pin1 inh: inhibitors of human Pin1 | Potency, µM (titrated, usually from 115 µM), for inactives: at the highest dose activity, negative = inhibition, usual class: inhibitors | Pin1 FP peptide displacement, HiFluor488, 10 min | actives 0.009% (n = 390,000); active = well fitted inhibition curve with a large enough effect in the polarisation, with a control signal flat, not every such curve was filed as active; inconclusive = small, poorly fitted or top-dose-only effect, or effect the other way, or a change in a side signal; inactive = no such curve, though single readings can be large or run the other way; the % refers to the polarisation; also: % is scaled to controls: 0 for no effect and ±100 for the full control effect
# Target sequence (Q13526 whole entry, looked up): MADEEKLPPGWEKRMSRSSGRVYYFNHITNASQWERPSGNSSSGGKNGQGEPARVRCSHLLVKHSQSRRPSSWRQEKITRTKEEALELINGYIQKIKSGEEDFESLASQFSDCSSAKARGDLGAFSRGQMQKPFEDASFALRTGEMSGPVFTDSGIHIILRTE
# Nrf2 activator: activators of Nrf2 (ARE) signaling; Potency, µM (doses to about 46.1 µM), without a hit: top-dose activation, actives largely listed as activators; actives 0.31% (n = 410,000); AREc32 ARE-luciferase reporter (MCF7-derived line), luminescence, 24 h; AID 624171; also: % of control where 0% means no effect; nearly all actives have a fitted effect of over 65% in size
#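 AREc32 cells carrying an ARE-driven firefly luciferase reporter were seeded at 1000 cells/well in OPTI-MEM with 5% FBS, then exposed to compound for 24 hr at 37 deg C. Luminescence was read with Steady-Glo after 30 min at RT.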
# A549 tox: kills or reduces viability of A549 cells in Nrf2 counter-screen; A549 ARE-Fluc cells, CellTiter-Fluor viability, 18-24 h; Potency, µM (series often up to 46 µM), for the others: at the top dose activity change, negative = cytotoxicity, most hits filed as inhibitors; actives 0.16% (n = 390,000); AID 504648; also: % is scaled to controls: 0 for no effect and ±100 for the full control effect
#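 A549 ARE-Fluc cells in 5% FBS OPTI-MEM, 5000 cells/well, rested 2 h then exposed to compounds in concentration-response for 18-24 h at 37 °C. Viability by CellTiter-Fluor fluorescence (Ex 405/Em 525) after 30 min; luciferase luminescence (BugLite, 15 min, RT) read afterwards.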
# * = called active by the depositor; ? = inconclusive; . = no result shown; ! = not confirmed by another sample; [ ] = dose if it differs, or a comment. The list is not random: actives were taken first. Their share in the collection is about 2.2%. Unless noted, calls follow the shape of the dose curve; as a rule, active = well fitted curve in the direction sought with a large enough effect; inconclusive = small, poorly fitted or top-dose-only effect, or another doubt; inactive = no such curve, though single readings can be large; an effect the other way counts as inactive or inconclusive. Potency is read from the fitted curve at half-maximal effect.
SMILES,Nrf2 block,Pin1 inh,Nrf2 activator,A549 tox
CC(C)NC(=O)COC(=O)CNC(=O)C1CCCCC1,5%,-1%,.,3%
O=C(Nc1nc(-c2ccncc2)cs1)C1c2ccccc2Oc2ccccc21,15µM*,41%,4%,?
CCCCCCn1c(C)nc2c(c1=O)c1nc3ccccc3nc1n2/N=C/c1ccco1,23µM*,?,3%,?
CCOc1cccc(C(=O)Nc2ccc3oc(-c4cccnc4)nc3c2)c1,9.2µM*,5%,0%,-10%
COc1ccc(NC(=O)c2cc(CC(C)C)nc3ccccc23)cc1,?,2%,-2%,0%
Cn1nnnc1Sc1ncnc2scc(-c3cccc(F)c3)c12,?,-1%,?,?
CCC(C)Nc1nc(C)nc2c1oc1ccccc12 (stereo not given),21µM*,-1%,4%,1%
COc1ccc(CCNC(=O)c2cccnc2)cc1OC,.,-2%,0%,-7%
Cc1ccc(NC(=O)N2CCC(n3c(C)nc4cccnc43)CC2)c(Cl)c1,.,-6%,5%,2%
Cc1cc(Br)cc2c1N(Cc1ccccc1OC(C)C)C(=O)C2=O,-31%,-2%,-2%,-1%
CCc1cccc(-n2c(=O)c3cccnc3n2CC(=O)Nc2ccc(OC)c(Cl)c2)c1,8.2µM*,8%,4%,6%
O=Nc1c(-c2c(O)[nH]c3cc(Br)ccc23)[nH]c2ccccc12,10µM*,11%,-2%,21µM*
Cc1ccc(C(=O)CN2C(=O)c3ccccc3S2(=O)=O)cc1,21µM*,1%,-3%,-4%
CCSc1nnc(-c2ccc(Cl)cc2Cl)o1,?,1%,?,17%
Cc1cc(C)c(Cn2cnc(-c3ccc([N+](=O)[O-])cc3)c2)c(C)c1,21µM*,20%,5%,?
FC(F)(F)c1ccc(N2CCOCC2)c(Nc2nc3ccccc3n3cnnc23)c1,21µM*,27%,7%,16µM*
CCn1ccc(=N)cc1,.,1%,0%,-16%
Cc1[nH]nc2c1-c1nc3ccccc3nc1C(C)(C)C2,15µM*,11%,0%,15µM*
CCc1cc2c(cc3c(=O)n(CC(=O)NC4CCCCC4)ncn32)s1,7%,1%,-1%,-6%
O=C1C(=C(c2ccccc2)c2ccccc2)Nc2ccccc21,?,?,13µM*,?
COc1ccc(N2CCN(C(=O)CSc3nc(-c4ccc(C(C)C)cc4)no3)CC2)cc1,?,-3%,0%,-4%
O=C(Nc1cc(Cl)ccc1Oc1ccccc1)c1cnccn1,28%,?,0%,6%
Cc1ccc(NS(=O)(=O)c2cc3c(cc2Cl)CCC(=O)N3)cc1C,-21%,-1%,.,1%
OC(c1ccc(OCc2ccccc2)cc1)c1nnc(-c2ccccc2)o1 (stereo not given),16µM*,?,0%,-18%
CC1CCN(C(=O)CN2C(=O)C(=O)c3ccccc32)CC1,3%,-3%,0%,1%
SMILES,Nrf2 block,Pin1 inh,Nrf2 activator,A549 tox
COc1ccc(C2CC(c3ccccc3)Oc3cc(OC)c(OC)c(OC)c32)cc1 (stereo not given),-13%,1%,.,?
COc1ccc(C#Cc2c[nH]c(=O)c3cncnc23)cc1OC,23%,?,.,-4%
C=C(C)CN(CC)c1nc(N)c2c(N)nc3c(c2c1C#N)CC(=O)N3C12CC3CC(CC(C3)C1)C2,13µM*,14%,13%,-17%
CCOC(=O)C(=CNc1cc(C)nn1-c1ccc(C)cc1)C(=O)OCC,?,-1%,0%,-19%
Cc1c(C(=O)O)sc2nc(-c3cccs3)cc(C(F)(F)F)c12,?,-1%,19%,-2%
Cc1ccc(CNC(=O)c2cc(S(=O)(=O)N3CCCCC3)ccc2N2CCOCC2)cc1,21µM*,3%,-1%,?
COc1ccccc1C(=O)NC1(C(F)(F)F)C(=O)NC(C)=C1C#N (stereo not given),-11%,-5%,-1%,-13%
O=C(c1ccc(Cl)cc1Cl)C1(n2cncn2)Oc2ccccc2C1O (stereo not given),10µM*,-16%,3%,1%
COc1ccccc1N1CCN(C(=O)c2cc3c(=O)oc4ccccc4c3s2)CC1,-10%[9.27 µM],-2%,0%,8%
COc1ccccc1NC(=O)c1ccc(C(=O)c2ccccc2)o1,-10%,-6%,7%,2%
CS(=O)(=O)c1ccc(CNC(=O)C2(C(F)(F)F)C/C(=C\Cc3ccccc3)CCCO2)cc1 (stereo not given),18µM*!,?,4%,9%
CC(=O)NNC(=S)NC(=O)C(c1ccccc1)c1ccccc1,16µM*,-1%,0%,?
COc1c(N2CCN[C@H](C)C2)c(F)cc2c(=O)c(C(=O)O)cn(C3CC3)c12,11%,6%,-1%,-3%
CN(C)c1ccc(C=c2c3ccccc3n3c2cc(-c2ccccc2)[n+]3C)cc1,5.8µM*,?,0%,16µM*
Cc1c(CC(=O)NCCCCCC(=O)O)c(=O)oc2cc3c(cc12)CCC(C)(C)O3,10µM*,8%,-1%,3%
Cc1c(O)ccc(/C=N/Nc2nc(-c3cccnc3)nc3ccccc23)c1O,-7%,39%,4%,-8%
CCOc1ccc2[nH]cc(C(=O)NCc3ccccc3)c(=O)c2c1,13µM*,-6%,0%,-12%
Cc1cc2c(s1)c1cnn(Cc3ccc(C)c(F)c3F)c(=O)c1n2C,8%,-5%,.,-2%
N#CN1CCC(N[S+](=O)([O-])c2cccc(F)c2)CC1,12%,-3%,.,1%
O=C(COc1ccc2ccccc2c1)Nc1ccc(Cc2ccncc2)cc1,15µM*,2%,0%,-27%
COc1cc(/C=C2\SC(=O)N(CC(=O)Nc3ccccc3F)C2=O)cc(Cl)c1O,?,21%,0%,-14%
COc1ccc2sc3ccccc3c(=O)c2c1OC,?,-6%,11µM*,-7%
